According to ChEMBL document CHEMBL3988442, “University of Dundee, Small-Polar-MMV Screening Library” (2021):
The campaign covered roughly 53,000 compounds. About 900 (1.7%) showed an effect of 50% or more. The full list was thinned out, with strong results kept by preference.

What follows are molecules tested on Mycobacterium tuberculosis (assay: Cornell - Phenotypic assay to identify agents that inhibit growth of Mycobacterium tuberculosis). Conditions: 10 mM as filed; unlikely as a test dose.
Type: functional
Design: scale not given: direction of the effect not stated beside the values
With Cc1noc(C)c1CNC(=O)NCCC(=O)N1CCCc2ccccc21 the “Percent Effect” value was -5.48%.
In the case of CN1CCc2nnc(C3CCCN3S(=O)(=O)c3ccc(F)cc3)n2CC1 (stereo unspecified), the “Percent Effect” value was 59.34%.
For Cc1nn(C)cc1CN1CCCC1c1cccc(Nc2nccs2)n1 (stereo unspecified), the “Percent Effect” value was 56.13%.
With CCc1noc(CN(CCC2CCCCC2)CC(N)=O)n1 the “Percent Effect” value was 4.193%.
For Clc1ccc(COCC2CCN(Cc3ccccn3)CC2)cc1.O=C(O)C(=O)O, the “Percent Effect” value was 33.78%.
With CN(C)[C@@H]1CN(Cc2ccccn2)C[C@H]1c1cn(C)c2ccccc12.Cl the “Percent Effect” value was 54.37%.
For CCOCCCn1c(NC(=O)c2scnc2C)nc2ccccc21, the “Percent Effect” value was 74.98%.
In the case of COc1ccc(OC(F)F)c(NCC(=O)NCC(=O)N2CCCC2)c1, the “Percent Effect” value was 14.52%.
In the case of CCCn1nccc1C(=O)Nc1nc(C)c(C)s1, the “Percent Effect” value was 63.52%.
With COc1ccc(C)cc1CN1CCC(c2cc3ncccc3cn2)CC1.Cl the “Percent Effect” value was 102.1%.
With Cn1nc2c(c1NC(=O)c1cccs1)CCC2 the “Percent Effect” value was 1.253%.
With Cc1nccn1CCCn1cncc1-c1ccc2c(c1)CCC(C)N2C.Cl (stereo unspecified) the “Percent Effect” value was 54.25%.
With CCc1nc(C(=O)N2CCN(C)CC2)nn1-c1ccccc1Cl the “Percent Effect” value was -21.83%.
In the case of COc1cc(C#N)ccc1OC12CCCN(CC1)C2 (stereo unspecified), the “Percent Effect” value was 14.23%.
In the case of Br.O=C(CN(C1=NCCCC1)c1ccccc1)c1ccccc1, the “Percent Effect” value was -16.62%.
For O=C(Nc1cccc(CN2CCC(CO)CC2)c1)c1cc(Cl)c[nH]1, the “Percent Effect” value was -16.48%.
In the case of CCN1CCCC1CNC(=O)Cc1c(C)n[nH]c1-c1ccc(OC)cc1 (stereo unspecified), the “Percent Effect” value was 17.71%.
Cc1nonc1NC(=O)CCn1cc(Br)ccc1=O was tested, and the “Percent Effect” value was 6.093%.
For CC(c1nc(C(C)(C)C)no1)N1CCN(CC(=O)N2CCOCC2)CC1 (stereo unspecified), the “Percent Effect” value was 7.513%.
O=C1CC(N2CCN(c3ccc(F)cc3)CC2)C(=O)N1Cc1cccs1 (stereo unspecified) was tested, and the “Percent Effect” value was 42.8%.
For CCC(=O)N1CCCCC1c1nc(O)c2c(n1)CN(S(=O)(=O)CC)CC2 (stereo unspecified), the “Percent Effect” value was 9.253%.
For Cc1cc(CN2CCN(C(C)c3nc(C(C)C)no3)CC2)no1 (stereo unspecified), the “Percent Effect” value was -1.591%.
With O=C(NCCCN1CCCC1=O)c1ccc(-n2ccc3ccccc32)s1 the “Percent Effect” value was 19.74%.
With COc1cccc(/C=C/CCN2CCN(S(C)(=O)=O)CC2)c1 the “Percent Effect” value was 79.58%.
For CC(C)(C)C(=O)NS(=O)(=O)c1ccc(F)cc1C(F)(F)F, the “Percent Effect” value was 31.3%.
With O=C(NCCc1csc(-c2cccnc2)n1)c1cnn2c1CCCC2 the “Percent Effect” value was -3.716%.
In the case of Cc1cc(C)cc(OCCN2CCn3c(C)nnc3C2)c1, the “Percent Effect” value was 12.04%.
In the case of Cc1nc(C)c(C(C)NCc2c(C)nn(C)c2N(C)C)s1 (stereo unspecified), the “Percent Effect” value was 45.94%.
With Fc1cccc(CN2CCC[C@H](Cn3nnc(-c4ccccn4)n3)C2)c1 the “Percent Effect” value was 14.75%.
CC(C)c1cc(NC(=O)CN2CCC(N3CCNC3=O)CC2)on1 was tested, and the “Percent Effect” value was 6.075%.
O=C(O)C1CCCN1c1nc(C2CC2)cc(C(F)(F)F)n1 (stereo unspecified) was tested, and the “Percent Effect” value was 4.747%.
CN(Cc1ccc2c(c1)OCO2)C(=O)c1ccc(C2CCCNC2)cc1 (stereo unspecified) was tested, and the “Percent Effect” value was 14.52%.
In the case of CCN1CCn2c(C)cnc2C12CCN(C(=O)c1cscn1)CC2.O=C(O)C(F)(F)F.O=C(O)C(F)(F)F, the “Percent Effect” value was -12.15%.
In the case of Cc1nc(CN2CCO[C@@H]3CN(Cc4ccsc4)C[C@@H]3C2)cs1.O=C(O)C(F)(F)F.O=C(O)C(F)(F)F, the “Percent Effect” value was 22.49%.
With CSc1cccc(CN(C)C(=O)c2cccc(C3CCCNC3)c2)c1 (stereo unspecified) the “Percent Effect” value was 36.25%.
Cc1nc(N(C)C)nc(C)c1NS(=O)(=O)c1ccc(OC(F)(F)F)cc1 was tested, and the “Percent Effect” value was 21.9%.
With CNc1c(NCc2ccco2)c(=O)c1=O the “Percent Effect” value was -73.54%.
CN(C)CC1(O)CCN(C(=O)Cc2ccc(Cl)c(Cl)c2)C1 (stereo unspecified) was tested, and the “Percent Effect” value was -11.99%.
In the case of O=C(CCS(=O)(=O)C1CCCC1)N1CCCC1c1ccsc1 (stereo unspecified), the “Percent Effect” value was -6.93%.
For Cc1cnn(CC2CN(c3cnc4ccccc4n3)CCO2)c1 (stereo unspecified), the “Percent Effect” value was 106.1%.
In the case of O=C(O)C(F)(F)F.O=C(O)C(F)(F)F.c1ccc(OC[C@]23COC[C@H]2CN(c2ncccn2)C3)nc1, the “Percent Effect” value was 24.67%.
O=S(=O)(NCCCn1cncn1)c1ccc2c(c1)OCCO2 was tested, and the “Percent Effect” value was -20.65%.
For Cc1cc(C(=O)NC2CCN(CC(N)=O)CC2)nn1C(C)(C)C, the “Percent Effect” value was 11.5%.
For COCc1nn(Cc2ccc(Cl)s2)c(=O)o1, the “Percent Effect” value was -31.25%.
With O=C(CSCCN1CCOCC1)N1CCCCCC1 the “Percent Effect” value was -6.957%.
With Cc1ccc(C2(CN3CCN(Cc4cncn4C)CC3)CC2)cc1.Cl the “Percent Effect” value was -21.08%.
In the case of O=C1NCCN1C(CNS(=O)(=O)C1CC1)Cc1cccc(F)c1 (stereo unspecified), the “Percent Effect” value was 21.82%.
For CN(C)CC(=O)N1CC2(CCN(C(=O)Nc3ccccc3)C2)C1.O=C(O)C(F)(F)F, the “Percent Effect” value was -36.23%.
With COc1cccc(CNCC2CN(C)CCO2)c1 (stereo unspecified) the “Percent Effect” value was 10.27%.
With COC(=O)CCNC(=O)c1ccoc1CN1c2ccccc2CC1C (stereo unspecified) the “Percent Effect” value was 59.33%.
CCc1ccc(C(COC)NC(=O)c2ccc(C(N)=O)cc2)o1 (stereo unspecified) was tested, and the “Percent Effect” value was 17.07%.
For CC1(C(=O)NC2CCCC2)CCCN(c2cnccn2)C1 (stereo unspecified), the “Percent Effect” value was 15.8%.
For COc1cc(NCc2ncc[nH]2)ccc1Br, the “Percent Effect” value was -5.052%.
For c1cnc(CC2COCCN(C3CCCCC3)C2)cn1 (stereo unspecified), the “Percent Effect” value was 63.08%.
CCNS(=O)(=O)c1ccc2c(c1)c(=O)n(CC)c(=O)n2CC was tested, and the “Percent Effect” value was 5.155%.
With CCCN(CCc1ccccn1)C(=O)Cn1cc(C)cn1 the “Percent Effect” value was 6.805%.
For CCc1ncc(C(=O)N(C)C(C)c2ccc3c(c2)OCCO3)cn1 (stereo unspecified), the “Percent Effect” value was -2.31%.
Cc1ccc(C#N)c(N2CC(C)(C)[C@@](C)(O)C2)n1 was tested, and the “Percent Effect” value was 10.2%.
For CSCCC(=O)N1CCCC(c2ncc[nH]2)C1 (stereo unspecified), the “Percent Effect” value was 7.779%.
For CC(C)Nc1nc(N2CCCC2)nc2c1CN(S(C)(=O)=O)CC2, the “Percent Effect” value was 12.79%.
With Cc1cccc(CN2CCC3(CCN(Cc4ccccn4)C3)C2=O)c1.O=C(O)C(F)(F)F.O=C(O)C(F)(F)F (stereo unspecified) the “Percent Effect” value was 1.967%.
With Cn1cccc1C(O)CNC(=O)c1ccc(C(F)(F)F)cc1 (stereo unspecified) the “Percent Effect” value was 56.65%.
For Cc1ccccc1OC1CCN(CC(=O)Nc2c(C)nn(C)c2C)CC1, the “Percent Effect” value was 59.98%.
With c1cncc(Cc2nnc3n2CCN(CC2CCOC2)CC3)c1 (stereo unspecified) the “Percent Effect” value was 8.69%.
O=C(O)C(F)(F)F.O=C(O)C(F)(F)F.O=C(O)C(F)(F)F.c1cnc(NC[C@H]2OC[C@@H]3CCN(Cc4cccnc4)C[C@@H]32)nc1 was tested, and the “Percent Effect” value was 43.57%.
For O=C1CC[C@@H](CN(Cc2ccncc2)Cc2nc(-c3cccs3)no2)N1, the “Percent Effect” value was -23.52%.
